Most compounds without a hit are left out; they make up all but 1.2% or so of the library.
Mtb BioA inh = M. tuberculosis BioA enzyme inhibitors, primary screen, biochemical, plate reader, single point, HTS | actives 0.096% (n = 360,000) | purified M. tuberculosis BioA enzyme | 7,8-diaminopelargonic acid synthase BioA (Mycobacterium tuberculosis) | inhibition, % at 9.99 µM; in the data active = inhibition above about 40%; inconclusive = no clear call, values can overlap the other calls
TcdB GH inh = TcdB glycohydrolase inhibitors, primary screen, biochemical, single point, plate reader. Toxin B (Clostridioides difficile), P18177. TcdB glycohydrolase enzymatic assay. inhibition, % at 9.99 µM. actives 0.24% (n = 350,000). AID 652162, 2013; in the data active = inhibition above about 10%
Target sequence (P18177 whole entry, looked up): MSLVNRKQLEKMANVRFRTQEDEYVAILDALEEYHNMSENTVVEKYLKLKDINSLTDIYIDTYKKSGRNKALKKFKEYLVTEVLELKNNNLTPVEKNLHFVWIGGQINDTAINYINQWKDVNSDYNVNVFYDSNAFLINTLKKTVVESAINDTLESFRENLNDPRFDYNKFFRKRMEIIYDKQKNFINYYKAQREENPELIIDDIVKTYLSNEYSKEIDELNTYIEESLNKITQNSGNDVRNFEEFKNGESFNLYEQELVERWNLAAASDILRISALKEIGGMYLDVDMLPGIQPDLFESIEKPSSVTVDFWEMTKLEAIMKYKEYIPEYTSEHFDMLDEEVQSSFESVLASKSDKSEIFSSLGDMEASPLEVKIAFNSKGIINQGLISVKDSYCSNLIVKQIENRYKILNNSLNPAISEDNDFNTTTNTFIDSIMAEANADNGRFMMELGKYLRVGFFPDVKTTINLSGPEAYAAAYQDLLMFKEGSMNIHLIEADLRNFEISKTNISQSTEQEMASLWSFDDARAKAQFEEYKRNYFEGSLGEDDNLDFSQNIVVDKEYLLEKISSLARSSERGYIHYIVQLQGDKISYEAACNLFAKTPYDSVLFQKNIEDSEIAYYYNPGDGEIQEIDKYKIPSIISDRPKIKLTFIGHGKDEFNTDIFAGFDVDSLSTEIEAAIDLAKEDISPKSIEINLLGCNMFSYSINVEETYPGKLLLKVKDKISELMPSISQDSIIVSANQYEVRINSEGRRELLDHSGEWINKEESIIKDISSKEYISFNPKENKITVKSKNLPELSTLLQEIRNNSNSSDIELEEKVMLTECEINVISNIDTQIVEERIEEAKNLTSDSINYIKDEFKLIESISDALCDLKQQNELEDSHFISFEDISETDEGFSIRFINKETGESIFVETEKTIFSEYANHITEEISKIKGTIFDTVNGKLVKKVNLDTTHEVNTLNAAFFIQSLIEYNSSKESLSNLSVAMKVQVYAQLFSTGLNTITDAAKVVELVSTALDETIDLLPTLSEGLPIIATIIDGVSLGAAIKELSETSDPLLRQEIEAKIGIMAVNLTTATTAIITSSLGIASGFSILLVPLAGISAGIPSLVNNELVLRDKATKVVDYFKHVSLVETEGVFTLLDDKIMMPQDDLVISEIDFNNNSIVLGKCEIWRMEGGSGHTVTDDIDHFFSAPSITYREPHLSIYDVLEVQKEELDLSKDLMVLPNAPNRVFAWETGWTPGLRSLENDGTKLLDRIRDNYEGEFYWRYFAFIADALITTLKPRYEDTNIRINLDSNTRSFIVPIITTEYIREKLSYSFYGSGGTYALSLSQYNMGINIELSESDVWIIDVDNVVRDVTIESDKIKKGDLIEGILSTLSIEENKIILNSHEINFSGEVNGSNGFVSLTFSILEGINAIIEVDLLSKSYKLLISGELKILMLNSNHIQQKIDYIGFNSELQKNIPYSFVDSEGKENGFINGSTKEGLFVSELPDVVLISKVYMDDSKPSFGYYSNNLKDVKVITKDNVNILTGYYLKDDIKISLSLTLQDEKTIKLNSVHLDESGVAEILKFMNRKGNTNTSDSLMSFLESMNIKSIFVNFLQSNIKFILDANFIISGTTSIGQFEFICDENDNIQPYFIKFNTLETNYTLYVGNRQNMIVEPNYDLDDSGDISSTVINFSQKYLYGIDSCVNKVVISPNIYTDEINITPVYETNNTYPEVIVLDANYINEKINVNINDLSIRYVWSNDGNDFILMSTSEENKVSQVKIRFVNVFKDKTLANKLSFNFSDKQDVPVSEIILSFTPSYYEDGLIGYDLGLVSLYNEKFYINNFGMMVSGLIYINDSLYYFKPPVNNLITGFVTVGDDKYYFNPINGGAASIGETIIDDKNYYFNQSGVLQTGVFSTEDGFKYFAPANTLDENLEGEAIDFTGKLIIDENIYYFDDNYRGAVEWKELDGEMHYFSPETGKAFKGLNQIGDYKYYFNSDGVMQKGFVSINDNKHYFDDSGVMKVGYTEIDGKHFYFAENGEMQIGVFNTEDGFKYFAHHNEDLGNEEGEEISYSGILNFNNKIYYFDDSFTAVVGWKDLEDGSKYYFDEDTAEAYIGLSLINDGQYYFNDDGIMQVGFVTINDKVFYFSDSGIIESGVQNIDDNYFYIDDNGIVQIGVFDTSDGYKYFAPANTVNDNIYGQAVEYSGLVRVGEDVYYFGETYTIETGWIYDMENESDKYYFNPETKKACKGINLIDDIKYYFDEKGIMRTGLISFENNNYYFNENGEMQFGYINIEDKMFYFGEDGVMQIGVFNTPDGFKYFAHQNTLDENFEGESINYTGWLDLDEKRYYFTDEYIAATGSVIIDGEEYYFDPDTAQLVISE
PfHsp40 rescue = rescue of yeast from PfHsp40 toxicity, primary screen, S. cerevisiae, ATP luminescence. growth rescue, % at 12.5 µM. actives 0.68% (n = 340,000). S. cerevisiae expressing PfHsp40, growth rescue. AID 504582, 2011; in the data active = growth rescue above about 28%, passing the limit was not always enough; inconclusive = no clear call, values can overlap the other calls;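 also: yeast W303a lacking pdr1 and pdr3 grown in galactose medium; growth measured after three days at 30 °C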
PrP UTR inh = inhibition of PrP 5' UTR reporter expression; cell-based PrP 5' UTR mRNA reporter, plate reader; actives 0.35% (n = 340,000); inhibition, % (no concentration beside the values); in the data active = inhibition above about 52%; also: 0 = median of the neutral control wells
Yp Topo-I inh = Yersinia pestis topoisomerase I inhibitors, primary screen, biochemical, cleavage product accumulation, plate reader, single point; DNA topoisomerase I (Yersinia pestis CO92); Y. pestis Topo-I cleavage product accumulation; activity, % at 10 µM; actives 0.064% (n = 360,000); in the data active = activity above about 50%, passing the limit was not always enough; inconclusive = no clear call, values can overlap the other calls
FadD28 FP inh = inhibitors of FadD28 bisubstrate probe binding, primary screen, biochemical, fluorescence polarization, single point; Mycobacterium tuberculosis FadD28 fatty-acid-AMP ligase; inhibition, % at 12.5 µM; actives 0.22% (n = 360,000); AID 588549, 2011; in the data active = inhibition above about 8.5%, passing the limit was not always enough; inconclusive = no clear call, values can overlap the other calls
PrP 5UTR single = prion 5' UTR mRNA inhibition, cherry-pick retest | inhibition, % at 2.5 µM | shares compounds with PrP UTR inh | actives 48% (n = 1,100) | cell-based prion protein 5' UTR reporter, plate reader; in the data active = inhibition above about 54%; inconclusive = no clear call, values can overlap the other calls
Active calls of the source: *.

How did CC(C)c1ccc(-c2nc3ccccc3s2)cc1 do in these assays?
TcdB GH inh: 1; PfHsp40 rescue: 1; PrP UTR inh: 85*; Yp Topo-I inh: 2; FadD28 FP inh: -1; PrP 5UTR single: 85*

How did O=c1cc(-c2ccc(O)cc2)oc2ccc3ccccc3c12 do in these assays?
Mtb BioA inh: -2; TcdB GH inh: 0; PfHsp40 rescue: -1; PrP UTR inh: 78*; Yp Topo-I inh: 1; PrP 5UTR single: 73*

How did O=C(CC1CC1)Nc1ccc2c(c1)[C@@H]1C[C@@H](CC(=O)N3CCOCC3)O[C@@H](CO)[C@@H]1O2 do in these assays?
Mtb BioA inh: -3

How did CCC(C)C(=O)OC1CCC=C2C=CC(C)C(CCC3CC(O)CC(=O)O3)C21 (stereo not given) do in these assays?
TcdB GH inh: 1; PfHsp40 rescue: -1; PrP UTR inh: -19; Yp Topo-I inh: 3; FadD28 FP inh: 0

What do the screens show for `CO[C@@H]1CN(C)C(=O)c2ccc(NC(=O)Nc3ccc(Cl)cc3)cc2OC[C@@H](C)N(C(=O)Nc2c(C)noc2C)C[C@H]1C`?
Mtb BioA inh: 7; TcdB GH inh: 2

Results for Cc1nn(-c2ccccc2)c2c1CC(=O)Nc1ccccc1-2 ?
TcdB GH inh: 1; PfHsp40 rescue: 0; PrP UTR inh: 64*; Yp Topo-I inh: 0; FadD28 FP inh: -2; PrP 5UTR single: 80*

What do the screens show for `Cc1ccc([N+](=O)[O-])cc1`?
Mtb BioA inh: -1; TcdB GH inh: -1; PfHsp40 rescue: 0; PrP UTR inh: -8; Yp Topo-I inh: -4; FadD28 FP inh: 1

What do the screens show for `Cc1cc(C2=NNC(=NC3CCCCC3)SC2)c(C)n1-c1c(C)n(C)n(-c2ccccc2)c1=O`?
Mtb BioA inh: -1; TcdB GH inh: 2; PfHsp40 rescue: -1; PrP UTR inh: -29; Yp Topo-I inh: -4; FadD28 FP inh: -1

How did C[C@H](NC(=O)C[C@H]1C[C@@H]2c3cc(NC(=O)CN(C)C)ccc3O[C@@H]2[C@H](CO)O1)c1ccccc1 do in these assays?
Mtb BioA inh: -1; TcdB GH inh: -1

What do the screens show for `OCC1=C[C@@H](O)C2C=CO[C@@H](O[C@@H]3O[C@H](CO)[C@@H](O)[C@H](O)[C@H]3O)C12` (stereo not given in full)?
Mtb BioA inh: -1; TcdB GH inh: 0; PfHsp40 rescue: -1; PrP UTR inh: -20; Yp Topo-I inh: 0; FadD28 FP inh: -2

What do the screens show for `O=C(Cc1ccccn1)N[C@@H]1CC[C@@H](CCn2cc(-c3ccc(F)cc3)nn2)O[C@@H]1CO`?
TcdB GH inh: 0

How did CCNC(=S)NNC(=O)c1cc(-c2ccc(OCC)cc2)nc2ccccc12 do in these assays?
TcdB GH inh: 2; PfHsp40 rescue: -1; PrP UTR inh: 58*; Yp Topo-I inh: -1; FadD28 FP inh: -3; PrP 5UTR single: 27

How did Oc1ccc(-c2nc(-c3ccc(F)cc3)c(-c3ccncc3)[nH]2)cc1 do in these assays?
Mtb BioA inh: 1; TcdB GH inh: 3; PfHsp40 rescue: -1; PrP UTR inh: 14; Yp Topo-I inh: -14; FadD28 FP inh: 1

How did COc1ccc(NC(=O)Nc2ccc3c(c2)C(=O)N([C@H](C)CO)C[C@@H](C)[C@@H](CN(C)Cc2ccncc2)OCCCC[C@@H](C)O3)cc1 do in these assays?
Mtb BioA inh: 1; TcdB GH inh: -1

What do the screens show for `O=C(O)Cc1sc(Nc2ccc(Cl)cc2)nc1-c1cccs1`?
TcdB GH inh: 0; PfHsp40 rescue: 1; PrP UTR inh: 88*; PrP 5UTR single: -24

How did CN(C(=O)OC(C)(C)C)c1ccc(-c2nc3ccccc3s2)cc1 do in these assays?
Mtb BioA inh: 8; TcdB GH inh: -2; PfHsp40 rescue: 1; PrP UTR inh: 90*; Yp Topo-I inh: 35; FadD28 FP inh: -1; PrP 5UTR single: 88*

Results for COc1ccc(/C=N/NC(=O)c2cc3c(OC)ccc(OC)c3[nH]2)cc1O ?
TcdB GH inh: -1; PfHsp40 rescue: 1; PrP UTR inh: 60*; Yp Topo-I inh: -32; FadD28 FP inh: 7; PrP 5UTR single: 78*

Results for O=C(Nc1cc2ccccc2oc1=O)c1ccccc1 ?
TcdB GH inh: 1; PfHsp40 rescue: -1; PrP UTR inh: 57*; Yp Topo-I inh: -5; FadD28 FP inh: 1; PrP 5UTR single: 63*

Results for Cc1ccc(Nc2nc(-c3c(C)nc4ncccn34)cs2)cc1 ?
Mtb BioA inh: 3; PfHsp40 rescue: 2; PrP UTR inh: 67*; Yp Topo-I inh: 27; FadD28 FP inh: -2; PrP 5UTR single: 89*

What do the screens show for `CCN(CC)c1ccc(-c2nn3c(-c4n[nH]c5c4CCC5)nnc3s2)cc1`?
Mtb BioA inh: -1; PfHsp40 rescue: 0; PrP UTR inh: 74*; Yp Topo-I inh: -3; FadD28 FP inh: 0; PrP 5UTR single: 84*

What do the screens show for `COc1cc(C(=O)N2CCN(c3cccc(C)c3C)CC2)cc(OC)c1OC`?
Mtb BioA inh: 0; TcdB GH inh: 2; PfHsp40 rescue: 0; PrP UTR inh: 60*; Yp Topo-I inh: -2; FadD28 FP inh: -2; PrP 5UTR single: 74*

Results for CC(C)(C)c1cc(NCc2ccccn2)n2ncc(-c3ccc(Cl)cc3)c2n1 ?
Mtb BioA inh: 0; TcdB GH inh: -8; PfHsp40 rescue: -1; PrP UTR inh: -2; Yp Topo-I inh: -8; FadD28 FP inh: 2

Results for COc1ccc(NC(=O)N(C)C[C@@H]2OCCCC[C@@H](C)Oc3ccc(NS(C)(=O)=O)cc3C(=O)N([C@H](C)CO)C[C@H]2C)cc1 ?
Mtb BioA inh: -1; TcdB GH inh: 0

How did CCCc1ccc(-c2ccc(F)c(N)c2)nc1 do in these assays?
Mtb BioA inh: 0; PfHsp40 rescue: 1; PrP UTR inh: 59*; Yp Topo-I inh: 6; FadD28 FP inh: 0; PrP 5UTR single: inconclusive

What do the screens show for `COc1ccc(NC(=O)N(C)C[C@@H]2OCCCC[C@H](C)Oc3ccc(NS(=O)(=O)c4ccccc4)cc3C(=O)N([C@H](C)CO)C[C@H]2C)cc1`?
Mtb BioA inh: -1; TcdB GH inh: 0
